From PubChem BioAssay AID431 (Sanford-Burnham Center for Chemical Genomics, 2006) come the findings set out here.

Structures are written as SMILES. Out of some 63,000 compounds screened, about 1,100 (1.7%) were called active. The full list was thinned out, with actives kept by preference. Results with a measured potency or affinity are listed apart. A number with no mark means an inactive call.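 Rule for the calls: active = compounds whose percent cytotoxicity in the single-dose primary screen, scaled between solvent and toxic-drug controls, exceeds 50; inactive = the rest.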

The nature of the test: viability loss of HPDE-C7K cells – cell-based, fluorescence, HTS, primary screen (AID 431).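 Note: 0% = DMSO solvent wells and 100% = doxorubicin-treated wells.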 The conditions noted are these: HPDE-C7K KRASV12 cells, Alamar Blue viability, 48 h; at 10 µM; stronger effect = higher value. (In general: The colour change of resazurin is a common sign of viable cells or microbes.)
As to `CCn1cc(C(=O)N=c2sc3ccccc3n2C)c(=O)c2ccc(C)nc21`, the cytotoxicity is -2%. Next, `CCc1nnc(NC(=O)CSc2nnc(COc3ccccc3)n2-c2ccc(C)cc2)s1`: 2.3%; `CCOC(=O)N1CCN(C(=O)c2cn(C)c(=O)c3c2c2ccccc2n3C)CC1`: 4.1%; `Cc1ccc(Cl)cc1NC(=O)c1ocnc1C`: 0.3%. Consider `Nc1nonc1C(=O)NCCN=Cc1cc(Cc2ccccc2)cc(Br)c1O`, for which the cytotoxicity is 82.8% (active).

With `CC(=O)c1ccc(Oc2cc(C)nc(-n3nc(C)cc3C)n2)cc1`, the cytotoxicity is 56.4% (active). Then `COc1ccc(-c2cc(C(=O)O)c3ccccc3n2)c(OC)c1`, with -13.5%; and `COC(=O)c1c(NC(C)=O)sc2c1CCCC2`, with 3.4%; and `CC(C)CCOc1cccc(OCC(=O)N(C)C2CCS(=O)(=O)C2)c1` (stereo unspecified), with 4.8%.

With `CCOC(=O)C1CCN(C(=O)c2oc3ccc(S(=O)(=O)N4CC(C)CC(C)C4)cc3c2C)CC1` (stereo unspecified), the cytotoxicity was 5.5%. Regarding `CC1(C)Nc2ccc(O)cc2-c2c1ssc2=S`, the cytotoxicity was 87.7% (active). Then `C=CCn1c(=O)c(C(=O)Nc2ccccc2C(=O)OCC)c(O)c2ccccc21`, with -8.6%; and `COc1ccc(OCC(=O)Nc2ccccc2C(=O)N2CCCC2)cc1`, with -0.2%.

For `COc1cccc(CN2CCNC(=O)C2CC(=O)O)c1OC` (stereo unspecified), the cytotoxicity was -4.6%. On to `O=C(Nc1nccs1)c1cc2sccc2n1Cc1ccc(F)cc1`, for which the cytotoxicity is -3.4%. Then `COc1cccc(C2=CC(c3ccc(N(C)C)cc3)n3ncnc3N2)c1` (stereo unspecified), with -1.1%; and `c1ccc(Cn2c(SCc3nc4ccccc4s3)nnc2-c2ccco2)cc1`, with 8.5%; and `CCOc1ccc(C2C=C(c3ccc(C)cc3)Nc3nnnn32)cc1` (stereo unspecified), with -11%. Regarding `Cc1ccccc1C(=O)Nc1nnc(-c2ccc(F)cc2)o1`, the cytotoxicity is 10.5%.

On to `CCn1c2c(c3cc(Cl)ccc31)CCCC2=O`, for which the cytotoxicity is -6.2%. As to `Cc1ccccc1-c1cc(-c2ccccc2O)n[nH]1`, the cytotoxicity was 44%. Next, `COc1ccc(N2CCN(CCCNC(=O)CCCn3c(=O)[nH]c4ccsc4c3=O)CC2)cc1`: 10.4%; `Cc1ccc(S(=O)(=O)C(C#N)c2nc3ccccc3nc2N2CCCC2)cc1` (stereo unspecified): 34.2%. Then `O=C(CN1CCCCC1)Nc1ccccc1NC(=O)CN1CCCCC1`, with -8.2%; and `CCOC(=O)c1[nH]c(C)c(C(=O)Nc2ccccc2C)c1C`, with 45.7%.

`Cc1cc2nc(NC3=NCN(Cc4cccnc4)CN3)nc(C)c2cc1C`: the cytotoxicity was 53.3% (active).

As to `O=C(NCCc1ccccc1)c1ccnc(/C=N/O)c1`, the cytotoxicity is -14.3%. Then `CCC1(C)Cc2c(sc3nc4n(c(=O)c23)CCS4)CO1` (stereo unspecified), with 20.1%.

Regarding `CC1CCN(Cc2ccc(NC(=O)CC3Oc4ccccc4NC3=O)cc2)CC1` (stereo unspecified), the cytotoxicity was 0.1%.

As to `CCn1c(SCC(=O)N2CCc3ccccc32)nnc1-c1ccncc1`, the cytotoxicity is -9.5%.

In the case of `Cc1cccc(-n2c(CNC(=O)c3ccc(S(=O)(=O)N4CCCC4)cc3)n[nH]c2=S)c1`, the cytotoxicity was -12%. Then `CC1Cc2ccccc2N1C(=O)CN1C(=O)NC(C)(c2ccc3c(c2)OCCO3)C1=O` (stereo unspecified), with 1.8%. In the case of `O=C(Nc1cccc(NC(=O)c2ccc(-c3cccc(Br)c3)o2)c1)c1ccco1`, the cytotoxicity was 66.3% (active). Consider `COc1ccc(COC(=O)c2ccc(N3CCCC3=O)cc2)cc1F`, for which the cytotoxicity is 0.9%. Then `COc1ccc(NC(=O)CN(c2ccccc2)S(=O)(=O)N(C)C)cc1OC`, with -4.2%. Then `COc1cccc(N2CC(O)=C(c3nc4ccccc4c(=O)[nH]3)C2=N)c1`, with 28%; and `Cc1ccc(CNS(=O)(=O)c2ccc3oc(C(=O)O)c(C)c3c2)cc1`, with 1.5%; and `O=C(CCN1CCc2ccccc2C1)Nc1ccc2c(c1)OCO2`, with -0.3%. In the case of `O=c1oc(-c2cccs2)nc2sc3c(c12)CCC3`, the cytotoxicity was 33%. Then `CCOC(=O)C1CCCN(c2nc3ccccc3nc2C(C#N)C(=O)OC(C)C)C1` (stereo unspecified), with -4.8%; and `Cc1nnc2sc(-c3csc4c3CCCC4)nn12`, with 3.5%; and `CCOc1ccccc1N1CCN(C(=O)Nc2cccc(Cl)c2)CC1`, with -2.1%. Then `COc1ccc(CC(C)N2CCN(c3ccccc3OC)CC2)cc1OC` (stereo unspecified), with 8.7%; and `CCn1c2ccccc2c2cc(NC(=O)CSc3nnc(-c4ccccc4OC)n3N)ccc21`, with 66% (active); and `CCOC(=O)c1cnc(SC2CC(=O)N(c3ccc(OC)c(OC)c3)C2=O)nc1N` (stereo unspecified), with -9.5%. Regarding `COc1ccc(-c2cc(C(=O)Nc3ccccc3SC)no2)cc1OC`, the cytotoxicity is 1.4%. Then `CCCCn1c(=N)n(CC(O)COc2ccccc2)c2ccccc21` (stereo unspecified), with 13.3%; and `COc1ccc2c(c1)OC(O)(C(F)(F)F)CC2=O` (stereo unspecified), with -1.5%.

For the molecule `O=C(CSc1nc2cc(Cl)ccc2s1)N1CCN(C(=O)c2ccco2)CC1`, the cytotoxicity was 5.8%.

`Cc1ccc(S(=O)(=O)N(CC(=O)NCc2ccncc2)C2CCCCC2)cc1`: the cytotoxicity was 1.7%. Consider `CCCC(=O)N1CCN(c2ccc(C(=O)c3ccc(OC)c(Br)c3)cc2F)CC1`, for which the cytotoxicity is 62.5% (active). Then `Cc1c(C(=O)N2CCN(C)CC2)oc2c1C(=O)CC(C)(C)C2`, with -40.9%. Next, `CCNC(=O)CCC(=O)Nc1cc(Cl)ccc1C`: -14.8%; `CCN(CC)S(=O)(=O)c1ccc(NC(=O)Cn2c(=O)oc3ccccc32)cc1`: 1.6%.

Turning to `CCOC(=O)CC(=O)CSc1nc(N)c(C#N)c(-c2ccc(Cl)cc2)c1C#N`, the cytotoxicity is 68.4% (active). On to `CCCC(=O)Nc1sc2c(c1C#N)CCCC2`, for which the cytotoxicity is 1.4%. Next, `CC(=O)Nc1cccc(OCC(O)Cn2cnc3ccccc32)c1` (stereo unspecified): 3.6%. `COc1cc(C(=O)Nc2nc3ccccc3[nH]2)cc(OC)c1OC`: the cytotoxicity was -19.5%. On to `O=C(c1ccccc1)c1ccncc1`, for which the cytotoxicity was 56.1% (active). Next, `CCOC(=O)c1ccc(NC(=O)NC(C)C2CCCO2)cc1` (stereo unspecified): -0.2%; `CC1(C)Cc2c(sc3nc(SCC(=O)NCc4ccco4)n(-c4ccccc4)c(=O)c23)CS1`: -9.9%.
